From PubChem BioAssay
Several values for one entry are separate records, joined by “and”; a condition that tells them apart may be missing. Equal entries are not always repeated. Results filed as inconclusive are left out. Activity calls are given as the source filed them.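 Rule for the calls, unless noted: active = superoxide response below 65% of plate, a cut near 3 SD across the whole screen; inactive = the rest.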

Columns and labels:
[1] = yeast TOR pathway RPL19A-GFP modulators, primary screen, cell-based, S. cerevisiae, multiplex flow cytometry (AID 1862; in the data active = percent of DMSO control GFP below about 86%;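 note: lower values mimic rapamycin by blocking the RPL19A rise seen in DMSO cells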); details: S. cerevisiae RPL19A-GFP strain, flow cytometry fluorescence, 3 h; at 10 µM; stronger effect = lower value
[2] = modulators of MEP2-GFP levels in yeast, primary screen, S. cerevisiae, multiplex flow cytometry (AID 1867;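 active = GFP response, as percent of the DMSO control, above the screen-wide mean plus 3 SD, about 139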;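 note: median GFP channel fluorescence of barcode-gated MEP2-GFP cells measured by flow cytometry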); details: S. cerevisiae MEP2-GFP strain, 3 h, at 10 µM, stronger effect = higher value, 100% means same as DMSO wells
[3] = modulators of CIT2-GFP expression in yeast, primary screen, S. cerevisiae, GFP fusion, multiplex flow cytometry (AID 1870;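 active = percent response above a set limit, the screen-wide mean plus 3 SD, cut at about 130% in these data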;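 note: barcoded CIT2-GFP strain pooled with four other GFP strains with rapamycin as positive control; median GFP fluorescence per well over plate mean of DMSO wells so 100% = DMSO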); details: 3 h, at 10 µM, stronger effect = higher value
[4] = modulators of LAP4-GFP expression in yeast, primary screen, S. cerevisiae, multiplex flow cytometry (AID 1873;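 active = GFP signal, as percent of the solvent control, above the screen mean plus 3 SD, about 149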); details: 3 h, at 10 µM, stronger effect = higher value
[5] = modulators of AGP1-GFP expression in yeast TOR pathway, primary screen, cell-based, multiplex flow cytometry, S. cerevisiae (AID 1887;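 active = GFP signal above the screen-wide mean plus 3 SD, that is over about 124.5% of the solvent control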;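 note: AGP1-GFP fusion strain of S. cerevisiae within a five-strain barcoded multiplex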); details: 3 h, at 10 µM, stronger effect = higher value
[6] = inhibitors of CD8+ T cell-vesicle binding, pilot screen, LFA-1/ICAM-1 modulator project, MLPCN validation set, flow cytometry (AID 2523;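 active = response below a set limit, under 55% cells CD8-positive and vesicle-bound, and CD8 cells' 90th-percentile brightness under 279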;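 for vesicle binding response: mean PE anti-B7-1 fluorescence of CD8+ cells relative to row control; 100% = QL9-loaded vesicles with DMSO vehicle in the same plate row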); details: 2C mouse CD8+ T cells, at 7 µM, stronger effect = lower value; double positive events: measured here: CD8+/vesicle+ event percentage
[7] = target: Integrin beta-1 (Homo sapiens) + Integrin alpha-4 (Homo sapiens) (UniProt P13612+P05556); assay: inhibition of HUTS-21 binding to VLA-4, pilot screen, VLA-4 allosteric modulator project, U937 cells, HUTS-21 mAb, flow cytometry, validation set (AID 2674;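 active = inhibition above 50%, about 3 SD of the validation set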;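 note: antibody binding induced by the VLA-4 ligand LDV present at three times its Kd; 0% = LDV ligand with antibody and no compound and 100% = antibody without LDV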); details: HUTS-21 LIBS mAb binding, at 6.7 µM, stronger effect = higher value, binding induced by LDV ligand
[8] = superoxide lowering in aged yeast cells, pilot screen, validation compound set (AID 2706);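 note: yeast exposed to compound for one week at 30 degrees C before staining; 100% = mean of all compound wells on the same plate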; details: S. cerevisiae aging, superoxide DHE fluorescence; at 10 µM; stronger effect = lower value
[9] = target: Beta-adrenergic receptor kinase 1 (Homo sapiens) (UniProt P25098); assay: GRK2 binders displacing RNA aptamer, biochemical, validation, human GRK2, bead flow cytometry (AID 488806;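 active = aptamer binding inhibition above 30%, about 3 SD of noise from non-fluorescent compounds; inactive = inhibition at or below 30%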); details: bead-bound GRK2, FAM-aptamer displacement, at 10 µM, stronger effect = higher value
[10] = target: Beta-2 adrenergic receptor (Homo sapiens) (UniProt P07550); assay: beta2AR agonists driving receptor internalization, pilot screen, cell-based, FAP fluorogen, flow cytometry, validation set (AID 504459;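 active = percent response above 42, roughly 3 SD of non-fluorescent test compounds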;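 note: agonist-driven loss of surface beta2AR via internalization measured by FAP dye flow cytometry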); details: Am2.2-beta2AR cells, FAP surface receptor flow cytometry; at 10 µM; stronger effect = higher value
[11] = target: AP-2 complex subunit beta (Homo sapiens) (UniProt P63010); assay: inhibitors of arrestin peptide binding to AP2, pilot screen, biochemical, validation set, GST-AP2 beads, flow cytometry (AID 504541;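 active = inhibition above 54%, about 3 SD of non-fluorescent compounds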;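 note: AP2 carries R879A mutation and is captured from E. coli lysate; bead-bound FITC arrestin peptide fluorescence measuring arrestin peptide binding to AP2; 0% = DMSO wells and 100% = excess unlabeled arrestin peptide control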); details: FITC arrestin peptide, at 10 µM, stronger effect = higher value, AP2 beta2 appendage fragment, R879A mutant
[12] = yeast V-ATPase proton transport modulators, S. cerevisiae, pHLuorin, HTS validation (AID 504600; in the data active = response above about 15%;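 note: plate controls were DMSO for no effect and reference compound for full effect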); details: S. cerevisiae pHLuorin cytosolic pH, at 10 µM, stronger effect = higher value
[13] = tested on: anti-desmoglein-3 scFv antibody binding to human DSG3; assay: inhibitors of anti-DSG3 scFv binding to DSG3, pilot screen, biochemical, validation compound set, bead-based, flow cytometry (AID 588368;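 active = binding below the plate cutoff, the plate median minus 3 SD, with a reading above zero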;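 note: signal is the median channel fluorescence of bead-bound GFP antibody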); details: Protein G beads, DSG3-Fc, scFv-GFP binding, at 10 µM, stronger effect = lower value
[14] = inhibitors of fungal efflux pumps CDR1, CDR2, MDR1, pilot screen, validation compound set, multiplex, phenotypic (AID 588506;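 active = efflux inhibition above 0.42, the validation set average plus 4 SD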;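 note: Nile Red retained in cells so higher fluorescence means more efflux inhibition; 0 = negative control wells and 1 = enniatin B 25 µM full block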); details: S. cerevisiae pump-expressing triplex, Nile Red efflux flow cytometry; at 10 µM; stronger effect = higher value; the pumps come from Candida albicans
[15] = target: ATP-binding cassette sub-family B member 6 (Homo sapiens) (UniProt Q9NP58); assay: ABCB6 transporter inhibitors, pilot screen, K562-ABCB6 cells, flow cytometry, validation set (AID 588550;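 active = inhibition above the screen-wide mean plus 3 SD, about 51%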;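 note: 0% = DMSO wells and 100% = benzethonium chloride 70 µM positive control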); details: K562-ABCB6 porphyrin accumulation, 1 h, at 10 µM, stronger effect = higher value
[16] = promoters of myeloid differentiation in arrested cells, primary screen, cell-based, GFP/MAC1 double positive, flow cytometry, validation set (AID 588685;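 active = differentiation response of at least 50%, scaled between solvent and reference control, from cells with both markers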;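 note: compound exposure lasts four days before antibody staining and flow analysis; 0% = DMSO wells and 100% = 5 µM fulvestrant positive control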); details: ER-HoxA9 marrow cells, stronger effect = higher value, normalized: vehicle 0, fulvestrant 100

Chain of ATP-binding cassette sub-family B member 6 (Homo sapiens) (Q9NP58 whole entry, looked up): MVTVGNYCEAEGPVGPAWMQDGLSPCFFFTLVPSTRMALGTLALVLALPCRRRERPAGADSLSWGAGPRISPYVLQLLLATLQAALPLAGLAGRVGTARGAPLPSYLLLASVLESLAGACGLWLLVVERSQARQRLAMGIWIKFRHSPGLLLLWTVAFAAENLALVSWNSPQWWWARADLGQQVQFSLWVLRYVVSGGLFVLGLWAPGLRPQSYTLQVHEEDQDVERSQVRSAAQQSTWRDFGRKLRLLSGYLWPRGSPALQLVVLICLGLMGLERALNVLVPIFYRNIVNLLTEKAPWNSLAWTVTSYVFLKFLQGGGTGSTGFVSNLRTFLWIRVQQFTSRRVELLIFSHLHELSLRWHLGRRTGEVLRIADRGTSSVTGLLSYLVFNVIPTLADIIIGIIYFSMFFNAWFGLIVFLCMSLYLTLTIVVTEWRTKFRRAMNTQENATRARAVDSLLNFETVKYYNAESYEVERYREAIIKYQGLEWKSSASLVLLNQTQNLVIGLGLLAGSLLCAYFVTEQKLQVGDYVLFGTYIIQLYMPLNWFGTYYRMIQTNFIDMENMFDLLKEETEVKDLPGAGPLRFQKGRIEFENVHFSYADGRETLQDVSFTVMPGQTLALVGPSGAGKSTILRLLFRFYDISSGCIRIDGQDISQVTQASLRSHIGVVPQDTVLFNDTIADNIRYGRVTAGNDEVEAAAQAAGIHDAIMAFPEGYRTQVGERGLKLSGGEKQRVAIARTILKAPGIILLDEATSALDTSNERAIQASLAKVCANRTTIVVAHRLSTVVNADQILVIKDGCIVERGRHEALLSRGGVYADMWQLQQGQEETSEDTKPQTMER
Chain of Beta-adrenergic receptor kinase 1 (Homo sapiens) (P25098 whole entry, looked up): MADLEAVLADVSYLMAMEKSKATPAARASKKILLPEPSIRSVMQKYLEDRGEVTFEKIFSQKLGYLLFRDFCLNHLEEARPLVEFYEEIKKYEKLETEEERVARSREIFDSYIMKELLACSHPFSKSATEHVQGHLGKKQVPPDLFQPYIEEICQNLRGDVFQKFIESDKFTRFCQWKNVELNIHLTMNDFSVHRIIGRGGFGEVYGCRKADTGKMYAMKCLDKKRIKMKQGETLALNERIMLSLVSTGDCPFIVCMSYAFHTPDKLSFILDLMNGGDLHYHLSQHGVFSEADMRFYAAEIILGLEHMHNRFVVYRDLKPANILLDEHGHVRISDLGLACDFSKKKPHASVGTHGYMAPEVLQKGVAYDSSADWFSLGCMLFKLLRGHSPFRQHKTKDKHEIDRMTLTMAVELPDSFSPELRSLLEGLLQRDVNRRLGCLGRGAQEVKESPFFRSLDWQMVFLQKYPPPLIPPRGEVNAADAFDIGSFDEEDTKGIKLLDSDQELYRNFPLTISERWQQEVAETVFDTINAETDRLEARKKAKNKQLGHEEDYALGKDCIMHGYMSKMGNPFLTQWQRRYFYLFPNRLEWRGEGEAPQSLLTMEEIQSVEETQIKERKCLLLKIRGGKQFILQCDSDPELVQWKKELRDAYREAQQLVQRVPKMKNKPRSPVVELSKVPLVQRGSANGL
Chain of Beta-2 adrenergic receptor (Homo sapiens) (P07550 whole entry, looked up): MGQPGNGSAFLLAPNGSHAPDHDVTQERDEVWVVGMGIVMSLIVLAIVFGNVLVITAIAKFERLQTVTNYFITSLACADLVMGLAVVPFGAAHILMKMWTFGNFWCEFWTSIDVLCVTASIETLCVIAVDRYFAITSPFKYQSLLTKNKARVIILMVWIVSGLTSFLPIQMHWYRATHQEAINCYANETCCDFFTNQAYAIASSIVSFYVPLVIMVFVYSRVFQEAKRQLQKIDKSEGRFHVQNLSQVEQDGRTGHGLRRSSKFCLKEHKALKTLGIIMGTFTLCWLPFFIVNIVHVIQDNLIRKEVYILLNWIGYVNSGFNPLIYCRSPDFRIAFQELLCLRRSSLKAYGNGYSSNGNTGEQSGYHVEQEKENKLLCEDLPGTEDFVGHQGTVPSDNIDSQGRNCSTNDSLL
Chain of AP-2 complex subunit beta (Homo sapiens) (P63010 whole entry, looked up, the tested form may be a part, one chain of several): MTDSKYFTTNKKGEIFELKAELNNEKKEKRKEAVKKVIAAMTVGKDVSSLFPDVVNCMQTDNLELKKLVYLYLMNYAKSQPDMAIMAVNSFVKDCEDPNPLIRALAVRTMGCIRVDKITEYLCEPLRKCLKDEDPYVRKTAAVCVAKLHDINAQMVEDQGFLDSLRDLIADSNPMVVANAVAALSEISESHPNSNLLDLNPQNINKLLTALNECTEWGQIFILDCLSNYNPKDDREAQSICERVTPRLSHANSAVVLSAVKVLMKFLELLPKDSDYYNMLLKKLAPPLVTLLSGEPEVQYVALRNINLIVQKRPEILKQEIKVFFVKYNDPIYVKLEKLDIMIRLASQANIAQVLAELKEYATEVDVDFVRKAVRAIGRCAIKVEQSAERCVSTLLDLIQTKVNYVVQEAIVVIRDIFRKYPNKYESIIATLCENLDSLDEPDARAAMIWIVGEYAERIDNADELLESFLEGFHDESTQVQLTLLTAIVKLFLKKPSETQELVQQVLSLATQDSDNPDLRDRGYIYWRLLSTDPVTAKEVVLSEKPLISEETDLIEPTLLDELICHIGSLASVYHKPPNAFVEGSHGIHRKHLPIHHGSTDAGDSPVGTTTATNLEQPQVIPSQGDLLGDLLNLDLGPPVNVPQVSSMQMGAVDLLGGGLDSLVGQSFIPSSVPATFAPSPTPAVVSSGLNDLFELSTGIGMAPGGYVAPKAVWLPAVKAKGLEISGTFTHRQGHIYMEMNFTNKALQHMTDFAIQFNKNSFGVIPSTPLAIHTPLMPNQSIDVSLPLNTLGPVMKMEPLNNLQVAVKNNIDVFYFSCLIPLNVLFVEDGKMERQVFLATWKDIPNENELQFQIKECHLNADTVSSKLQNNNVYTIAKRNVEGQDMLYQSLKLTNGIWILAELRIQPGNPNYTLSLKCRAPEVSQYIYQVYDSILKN
Chain of Integrin beta-1 (Homo sapiens) + Integrin alpha-4 (Homo sapiens) (P05556 whole entry, looked up): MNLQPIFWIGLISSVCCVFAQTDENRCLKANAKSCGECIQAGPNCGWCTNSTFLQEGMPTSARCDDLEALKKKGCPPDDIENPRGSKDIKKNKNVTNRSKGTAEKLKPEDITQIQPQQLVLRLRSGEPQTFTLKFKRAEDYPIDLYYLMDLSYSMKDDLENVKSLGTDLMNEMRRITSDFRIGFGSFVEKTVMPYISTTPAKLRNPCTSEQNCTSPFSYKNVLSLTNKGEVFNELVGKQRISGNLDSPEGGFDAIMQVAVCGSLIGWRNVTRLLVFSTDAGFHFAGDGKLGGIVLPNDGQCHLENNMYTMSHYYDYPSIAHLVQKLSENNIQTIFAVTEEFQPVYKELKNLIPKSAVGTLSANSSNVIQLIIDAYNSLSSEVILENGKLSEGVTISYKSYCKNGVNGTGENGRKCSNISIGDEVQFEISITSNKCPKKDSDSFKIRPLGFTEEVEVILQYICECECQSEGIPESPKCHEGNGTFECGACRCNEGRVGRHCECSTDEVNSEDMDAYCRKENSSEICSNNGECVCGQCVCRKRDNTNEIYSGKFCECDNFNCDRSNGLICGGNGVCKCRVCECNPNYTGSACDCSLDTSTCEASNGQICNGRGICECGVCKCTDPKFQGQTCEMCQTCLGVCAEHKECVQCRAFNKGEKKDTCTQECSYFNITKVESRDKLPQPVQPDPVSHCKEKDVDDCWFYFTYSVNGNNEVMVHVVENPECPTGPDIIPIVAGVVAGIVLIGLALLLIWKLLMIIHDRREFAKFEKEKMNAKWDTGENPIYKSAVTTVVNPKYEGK
Chain of Integrin beta-1 (Homo sapiens) + Integrin alpha-4 (Homo sapiens) (P13612 whole entry, looked up): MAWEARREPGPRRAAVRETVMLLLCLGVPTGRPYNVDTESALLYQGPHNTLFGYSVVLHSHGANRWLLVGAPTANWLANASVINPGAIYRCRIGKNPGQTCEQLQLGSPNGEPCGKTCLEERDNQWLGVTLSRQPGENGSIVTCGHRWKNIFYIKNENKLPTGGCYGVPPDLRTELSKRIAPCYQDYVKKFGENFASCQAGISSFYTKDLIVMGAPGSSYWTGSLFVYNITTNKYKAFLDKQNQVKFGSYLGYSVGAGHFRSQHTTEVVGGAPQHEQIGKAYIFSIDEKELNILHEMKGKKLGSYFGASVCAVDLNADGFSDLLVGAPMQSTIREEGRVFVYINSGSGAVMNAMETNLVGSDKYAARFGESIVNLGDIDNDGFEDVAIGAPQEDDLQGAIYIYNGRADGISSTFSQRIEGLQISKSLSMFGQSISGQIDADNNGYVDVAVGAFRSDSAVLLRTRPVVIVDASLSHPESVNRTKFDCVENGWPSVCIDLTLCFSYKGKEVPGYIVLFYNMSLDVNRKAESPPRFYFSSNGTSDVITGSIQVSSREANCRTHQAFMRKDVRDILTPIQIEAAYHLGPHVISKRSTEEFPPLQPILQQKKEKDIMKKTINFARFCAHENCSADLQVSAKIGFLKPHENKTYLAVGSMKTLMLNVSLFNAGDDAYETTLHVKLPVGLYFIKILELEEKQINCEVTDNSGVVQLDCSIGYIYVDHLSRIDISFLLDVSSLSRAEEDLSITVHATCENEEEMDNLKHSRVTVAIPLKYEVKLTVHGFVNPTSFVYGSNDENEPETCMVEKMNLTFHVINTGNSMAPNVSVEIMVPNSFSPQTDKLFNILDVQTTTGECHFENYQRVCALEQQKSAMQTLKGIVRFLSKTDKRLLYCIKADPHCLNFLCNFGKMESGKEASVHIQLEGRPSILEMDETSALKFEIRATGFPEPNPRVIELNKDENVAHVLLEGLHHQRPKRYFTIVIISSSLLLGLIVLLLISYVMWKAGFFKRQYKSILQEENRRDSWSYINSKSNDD

Cc1ccc(S(=O)(=O)NC(=O)NN2CCCCCC2)cc1
percent of DMSO control GFP [1]: 102% (inactive)
GFP response vs DMSO [2]: 110% (inactive)
percent response of DMSO control [3]: 100% (inactive)
GFP response vs DMSO [4]: 96.6% (inactive)
GFP response, % of DMSO [5]: 97.5% (inactive)
double positive events [6]: 61.4%
vesicle binding response [6]: 226% (inactive)
inhibition [7]: 29.6% (inactive)
superoxide response (% of plate) [8]: 92.2% (inactive)
aptamer binding inhibition [9]: 4% (inactive)
response [10]: -9.17% (inactive)
inhibition [11]: 3.4% (inactive)
response [12]: -0.51% (inactive)
binding (% of control) [13]: 99.7% (inactive)
efflux inhibition (fraction of control) [14]: -0.04 (inactive)
inhibition [15]: -2% (inactive)
differentiation response [16]: 14.9% (inactive)

CC(=O)CCCCn1c(=O)c2c(ncn2C)n(C)c1=O
percent of DMSO control GFP [1]: 103% (inactive)
GFP response vs DMSO [2]: 96.2% (inactive)
percent response of DMSO control [3]: 106% (inactive)
GFP response vs DMSO [4]: 82.2% (inactive)
GFP response, % of DMSO [5]: 97.5% (inactive)
double positive events [6]: 57.8%
vesicle binding response [6]: 162% (inactive)
inhibition [7]: 12% (inactive)
superoxide response (% of plate) [8]: 102% (inactive)
aptamer binding inhibition [9]: 2% (inactive)
response [10]: -1.49% (inactive)
inhibition [11]: 4.72% (inactive)
response [12]: 0.63% (inactive)
binding (% of control) [13]: 95.5% (inactive)
efflux inhibition (fraction of control) [14]: 0.49 (active)
inhibition [15]: -3% (inactive)
differentiation response [16]: 20.8% (inactive)

CC(=O)Nc1c(I)c(NC(C)=O)c(I)c(C(=O)O)c1I
percent of DMSO control GFP [1]: 89.3% (inactive)
GFP response vs DMSO [2]: 123% (inactive)
percent response of DMSO control [3]: 104% (inactive)
GFP response vs DMSO [4]: 78.1% (inactive)
GFP response, % of DMSO [5]: 94% (inactive)
double positive events [6]: 58.9%
vesicle binding response [6]: 171% (inactive)
inhibition [7]: 10.3% (inactive)
superoxide response (% of plate) [8]: 103% (inactive)
aptamer binding inhibition [9]: -1% (inactive)
response [10]: -8.3% (inactive)
inhibition [11]: 2.48% (inactive)
response [12]: 1.06% (inactive)
binding (% of control) [13]: 95% (inactive)
efflux inhibition (fraction of control) [14]: 0.12 (inactive)
inhibition [15]: 9% (inactive)
differentiation response [16]: 2.46% (inactive)

CCNC(=O)c1c(N)sc2c1CCCCC2
percent of DMSO control GFP [1]: 103% (inactive)
GFP response vs DMSO [2]: 96.3% (inactive)
percent response of DMSO control [3]: 101% (inactive)
GFP response vs DMSO [4]: 90.5% (inactive)
GFP response, % of DMSO [5]: 94.9% (inactive)
double positive events [6]: 63.8%
vesicle binding response [6]: 262% (inactive)
inhibition [7]: -27.7% (inactive)
superoxide response (% of plate) [8]: 101% (inactive)
aptamer binding inhibition [9]: 1% (inactive)
response [10]: 33.6% (inactive)
inhibition [11]: 9.58% (inactive)
response [12]: -1.51% (inactive)
binding (% of control) [13]: 95.3% (inactive)
efflux inhibition (fraction of control) [14]: 0.12 (inactive)
inhibition [15]: 2% (inactive)
differentiation response [16]: 7.2% (inactive)

Cc1cnc(NC(=O)C2=C(O)c3ccccc3S(=O)(=O)N2C)s1
percent of DMSO control GFP [1]: 107% (inactive)
GFP response vs DMSO [2]: 112% (inactive)
percent response of DMSO control [3]: 88.4% (inactive)
GFP response vs DMSO [4]: 80.8% (inactive)
GFP response, % of DMSO [5]: 92.9% (inactive)
double positive events [6]: 65.2%
vesicle binding response [6]: 958% (inactive)
inhibition [7]: -6.68% (inactive)
superoxide response (% of plate) [8]: 109% (inactive)
aptamer binding inhibition [9]: 3% (inactive)
response [10]: 1.12% (inactive)
inhibition [11]: 8.13% (inactive)
response [12]: 1.87% (inactive)
binding (% of control) [13]: 93.7% (inactive)
efflux inhibition (fraction of control) [14]: 0.27 (inactive)
inhibition [15]: 14% (inactive)
differentiation response [16]: 12% (inactive)

CC1(C)CC(NC(=O)C23CCC(C)(C(=O)C2=O)C3(C)C)CC(C)(C)N1 (stereo not drawn)
percent of DMSO control GFP [1]: 99% (inactive)
GFP response vs DMSO [2]: 112% (inactive)
percent response of DMSO control [3]: 88.2% (inactive)
GFP response vs DMSO [4]: 116% (inactive)
GFP response, % of DMSO [5]: 99.2% (inactive)
double positive events [6]: 65.1%
vesicle binding response [6]: 166% (inactive)
inhibition [7]: 10.5% (inactive)
superoxide response (% of plate) [8]: 96.1% (inactive)
aptamer binding inhibition [9]: 3% (inactive)
response [10]: -4.74% (inactive)
inhibition [11]: -0.24% (inactive)
response [12]: 6.45% (inactive)
binding (% of control) [13]: 99.7% (inactive)
efflux inhibition (fraction of control) [14]: 0.19 (inactive)
inhibition [15]: 13% (inactive)
differentiation response [16]: 12% (inactive)

CCN(CC)CCNC(=O)c1ccc(NC(C)=O)cc1
percent of DMSO control GFP [1]: 99.4% (inactive)
GFP response vs DMSO [2]: 108% (inactive) and 103% (inactive)
percent response of DMSO control [3]: 101% (inactive)
GFP response vs DMSO [4]: 89.4% (inactive) and 90.7% (inactive)
GFP response, % of DMSO [5]: 99.2% (inactive) and 100% (inactive)
double positive events [6]: 63.2% and 61.4%
vesicle binding response [6]: 4990% (inactive) and 247% (inactive)
inhibition [7]: 1.62% (inactive) and -0.45% (inactive)
superoxide response (% of plate) [8]: 100% (inactive) and 103% (inactive)
aptamer binding inhibition [9]: 3% (inactive) and -3% (inactive)
response [10]: -11.2% (inactive) and -2.15% (inactive)
inhibition [11]: -11.4% (inactive) and 6.7% (inactive)
response [12]: -1.96% (inactive) and 1.62% (inactive)
binding (% of control) [13]: 95.9% (inactive) and 97.4% (inactive)
efflux inhibition (fraction of control) [14]: 0.02 (inactive) and -0.04 (inactive)
inhibition [15]: -3% (inactive) and 3% (inactive)
differentiation response [16]: -6.6% (inactive) and 20.8% (inactive)

CSCC[C@H](NC(=O)OC(C)(C)C)C(=O)N1CCC(C(=O)N[C@@H](C)C(=O)O)CC1
percent of DMSO control GFP [1]: 99.6% (inactive)
GFP response vs DMSO [2]: 105% (inactive)
percent response of DMSO control [3]: 102% (inactive)
GFP response vs DMSO [4]: 89.4% (inactive)
GFP response, % of DMSO [5]: 98.8% (inactive)
double positive events [6]: 65.4%
vesicle binding response [6]: 154% (inactive)
inhibition [7]: 9.71% (inactive)
superoxide response (% of plate) [8]: 98.8% (inactive)
aptamer binding inhibition [9]: 2% (inactive)
response [10]: 6.5% (inactive)
inhibition [11]: -16% (inactive)
response [12]: -1.98% (inactive)
binding (% of control) [13]: 103% (inactive)
efflux inhibition (fraction of control) [14]: -0.22 (inactive)
inhibition [15]: 8% (inactive)
differentiation response [16]: 0.41% (inactive)

CC(=O)OCC[N+](C)(C)C
percent of DMSO control GFP [1]: 95.9% (inactive)
GFP response vs DMSO [2]: 116% (inactive)
percent response of DMSO control [3]: 101% (inactive)
GFP response vs DMSO [4]: 83.6% (inactive)
GFP response, % of DMSO [5]: 105% (inactive)
double positive events [6]: 61.2% and 60.9%
vesicle binding response [6]: 178% (inactive) and 161% (inactive)
inhibition [7]: -20.7% (inactive) and 1.44% (inactive)
superoxide response (% of plate) [8]: 90.4% (inactive) and 67.4% (inactive)
aptamer binding inhibition [9]: 4% (inactive) and 1% (inactive)
response [10]: -3.17% (inactive) and -8.19% (inactive)
inhibition [11]: -8.61% (inactive) and -2% (inactive)
response [12]: 2.52% (inactive) and -3.48% (inactive)
binding (% of control) [13]: 102% (inactive) and 106% (inactive)
efflux inhibition (fraction of control) [14]: 0.09 (inactive) and 0 (inactive)
inhibition [15]: 6% (inactive) and 10% (inactive)
differentiation response [16]: 2.46% (inactive) and -2.03% (inactive)
